High-throughput results (PubChem)
FLuc counter – qHTS profiling assay for firefly luciferase inhibitor/activator using purifed enzyme and Km concentrations of substrates (counterscreen for miR-21 project); Luciferin 4-monooxygenase (Photinus pyralis), P08659; purified FLuc, Km substrates, luminescence inhibition; Potency, µM (doses to about 57.5 µM), for the others: top-dose activity change, negative = inhibition, actives largely listed as inhibitors; actives 6.9% (n = 360,000); AID 588342, 2011;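 also: plate controls were vehicle for no effect and reference inhibitor for full effect; nearly all actives have a fitted effect of over 55% in size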
Target sequence (P08659 whole entry, looked up): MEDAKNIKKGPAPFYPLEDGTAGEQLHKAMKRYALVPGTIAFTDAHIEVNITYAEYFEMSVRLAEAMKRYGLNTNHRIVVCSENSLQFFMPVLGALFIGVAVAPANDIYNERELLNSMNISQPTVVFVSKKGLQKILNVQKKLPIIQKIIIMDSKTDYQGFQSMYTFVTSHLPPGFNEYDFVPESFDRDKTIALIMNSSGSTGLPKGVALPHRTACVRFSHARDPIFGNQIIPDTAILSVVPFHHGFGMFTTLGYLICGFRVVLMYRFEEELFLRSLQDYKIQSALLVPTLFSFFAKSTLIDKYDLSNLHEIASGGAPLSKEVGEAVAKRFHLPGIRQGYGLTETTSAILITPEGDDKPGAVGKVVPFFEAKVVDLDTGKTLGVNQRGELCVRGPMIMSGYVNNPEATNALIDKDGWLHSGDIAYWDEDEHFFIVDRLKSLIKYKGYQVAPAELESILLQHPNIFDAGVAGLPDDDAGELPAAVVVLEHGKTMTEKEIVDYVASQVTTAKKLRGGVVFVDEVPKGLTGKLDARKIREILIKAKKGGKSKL
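Purified P. pyralis luciferase (10nM final) with 10uM D-luciferin and 10uM ATP (Km levels) in 50mM Tris acetate pH 7.5, 10mM Mg acetate, 0.01% Tween-20, 0.05% BSA; qHTS 6-point titration, ~60 µM downward; luminescence read.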
SMN2 splice up – qHTS Assay for Enhancers of SMN2 Splice Variant Expression | HEK293 SMN2-luciferase splicing reporter, luminescence, 30-36 h | Potency, µM (doses to about 46.1 µM), for the others: at the top dose activity change, positive = activation, hits mostly activators | actives 2.8% (n = 210,000) | AID 1458, 2008; also: % of control where 0% means no effect; nearly all actives have a fitted effect of over 55% in size
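HEK293 cells carry an SMN2 minigene-luciferase reporter in which exon 7 inclusion puts luciferase in frame. Cells were seeded at 2000 cells/well, attached for 10-12 hours, then exposed to compounds for 30-36 hours at 37C before ONE-Glo luminescence.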
ELG1 genotoxic – qHTS screen for small molecules that induce genotoxicity in human embryonic kidney (HEK293T) cells expressing luciferase-tagged ELG1; HEK293T ELG1-luciferase reporter, luminescence, 16 h; Potency, µM (highest dose often 46 µM), without a hit: top-dose activity change, positive = activation, most hits filed as activators; actives 1.3% (n = 330,000); AID 504466, 2011; also: % of control where 0% means no effect; nearly all actives have a fitted effect of over 60% in size
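DMSO vehicle served as control against compound-treated ELG1-luciferase HEK293T cells; exposure lasted 16 hr at 37 °C and 5% CO2, followed by ONE-Glo luminescence detection after 30 min.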
Rab9 promoter act – qHTS Assay for Rab9 Promoter Activators. Potency, µM (series often up to 9.22 µM), for the others: at the top dose activation, negative = inhibition, hits mostly activators. actives 2.8% (n = 320,000). Huh7 Rab9 promoter-luciferase reporter, luminescence, 24 h; also: % of control where 0% means no effect; nearly all actives have a fitted effect of over 60% in size
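Huh7 cells stably carrying a Rab9 promoter-luciferase reporter, 1500 cells per well in OP-MEM I with 10% FBS, treated with compound 24 hours at 37C. Luciferase activity read by luminescence after 10 minutes with Amplite reagent.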
NPC1 promoter act – qHTS Assay for NPC1 Promoter Activators. Potency, µM (titrated, usually from 9.22 µM), inactives show top-dose activation, usual class: activators. actives 2.4% (n = 320,000). Huh7 NPC1 promoter luciferase reporter, 24 h; also: % of control where 0% means no effect; nearly all actives have a fitted effect of over 60% in size
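Stably transfected Huh7 (NPC1 promoter→luciferase), 1500 cells/well in Opti-MEM + 10% FBS, 2 h settle, then compound 24 h at 37 °C. Luminescence after 10 min with Amplite reagent.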
An asterisk follows results filed as active; ? = inconclusive; / = not tested or not shown; [ ] = dose if it differs, or a comment. Shown are actives, neighbours in structure and some others; about 7.5% of the full set was active somewhere. Calls follow the shape of the dose curve; as a rule, active = well fitted curve in the direction sought with a large enough effect; inconclusive = small, poorly fitted or top-dose-only effect, or another doubt; inactive = no such curve, though single readings can be large; an effect the other way counts as inactive or inconclusive. Potency is read from the fitted curve at half-maximal effect.

SMILES	FLuc counter	SMN2 splice up	ELG1 genotoxic	Rab9 promoter act	NPC1 promoter act
COC(=O)c1ccc(C(c2c(C)n(C)n(-c3ccccc3)c2=O)c2c(C)n(C)n(-c3ccccc3)c2=O)cc1	-1%	/	0%	1%	0%
CC(=O)N(C)/C=C1\Sc2ccccc2C1=O	?	-4%	5%	-4%	-3%
Cc1cccc(/C(N)=N/OC(=O)c2cccnc2)c1	9.5µM*	/	?	4µM*	?
CCCn1c(=O)c(C(=O)N/N=C/c2ccccc2F)c(O)c2ccccc21	-7%	13µM*	?	2.2µM*	?
Cc1c(C(=O)NCc2ccc(F)cc2)sc2nc(-c3ccc(F)cc3)cn12	-8%	/	/	/	/
CCC1=[N+](CC(=O)c2ccc(Br)cc2)CCn2c(C)ccc21	-1%	/	3%	?	1.4µM*
O=C(NCCSCc1ccco1)c1ccc(CN2CCOCC2)cc1	?	10%	29%	21%	19%
N/C(=N\OC(=O)COc1ccc2ccccc2c1Br)c1ccccn1	21µM*	?	?	?	?
CCSc1nnc(NC(=O)CC(C)C)s1	-10%	3%	5%	26%	0%
Cc1ccc(N/C=C(/C#N)c2ccsc2)cc1C	2.4µM*	13µM*	/	/	/
COc1ccc(Cn2c(O)c(/C=N/NC(=O)c3cccnc3)c3ccccc3c2=O)cc1	?	-78%	1%	-2%	-2%
Cc1ccc(/C=N/OC(=O)c2c(C)noc2-c2snnc2C)cc1	-1%	/	0%	7%	-2%
COc1ccc(-c2nnc(CSc3ncnc4sc5c(c34)CCC5)o2)cc1OC	11%	-4%	23µM*	-3%	-2%
CNC(=O)C(=O)N/N=C/c1ccc(Br)cc1	?	-2%	7%	12%	7%
COc1cccc(/C=C2\Oc3cc(OC(=O)N4CCOCC4)ccc3C2=O)c1	6µM*	/	5%	22%	20%
CCS(=O)(=O)Nc1cc(OC)c(OC)cc1Cc1nccc2cc(OC)c(OC)cc12	-5%	/	4%	4%	-3%
Cn1c(=O)n(C)c2cc(C(=O)O)ccc21	3%	13%	-1%	4%	-2%
O=C(CCn1cncn1)N1CCN(S(=O)(=O)c2ccc(Cl)cc2)CC1	1%	/	1%	0%	-2%
Cc1ccc(-c2cc(C(=O)n3cnc4ccccc43)c3ccccc3n2)cc1C	3µM*	21%	12%	?	?
Cc1cccc(N2CSC3=C(C#N)C(c4ccc(C)o4)CC(=O)N3C2)c1 (configuration not stated)	17µM*	6%	?	4%	-3%
CCOC(=O)Cn1cc(/C=N/N2C(=O)C3C4C=CC(C4)C3C2=O)c2ccccc21 (configuration not stated)	15µM*	3%	8%	-1%	5%
CCOc1ccccc1OCCn1nc2ccccc2n1	2%	/	7%	-1%	3%
CCCCSc1nnc2[nH]c(=O)cc(C)n12	-10%	/	/	/	/
Cc1ccc(C(=O)NC(=S)Nc2cccc(NC(=O)c3ccccc3Cl)c2)cc1[N+](=O)[O-]	-15%	-3%	-1%	-8%	-1%
COc1ccc2c(c1)CC/C(=C/c1ccccn1)C2=O	5.4µM*	/	15%	?	?
SMILES	FLuc counter	SMN2 splice up	ELG1 genotoxic	Rab9 promoter act	NPC1 promoter act
O=C(c1cc(-c2ccccc2)nc2ccccc12)N1CCN(c2ccccn2)CC1	12µM*	-5%	-13%	-7%[1.84 µM]	0%
Fc1ccc2nc(Nc3nc4c(F)cccc4s3)sc2c1	9.5µM*	?	2%	?	?
Cc1nc(S/C(=C/c2ccc(OCc3ccc(C(=O)O)cc3)cc2)C(=O)O)n[nH]1	27µM*	-31%	0%	-4%	6%
Cc1ccccc1NC(=O)c1cnc(Nc2nc3ccccc3s2)nc1C	-3%	16%	3%	0%	1%
O=C(NC(=S)Nc1ccccc1)c1cccs1	17µM*	/	?	?	2µM*
CC(=O)c1csc(COc2ccc(Cl)cc2)n1	24µM*	/	?	0.79µM*	0.89µM*
O=C(OCc1cc(=O)n2nc(-c3cccs3)sc2n1)c1ccccc1	-9%	/	/	/	/
COc1ccc(OCCOCCOc2ccc(C)cc2[N+](=O)[O-])cc1	?	2%	0%	-6%	0%
CCOc1ccc(OCCSc2nnnn2-c2ccccc2)cc1	?	/	6%	6%	9%
CCOCCn1cnc2sc(C(=O)Nc3nc(C)c(C(=O)OCC)s3)c(C)c2c1=O	2.4µM*	-12%	12%	2%	-9%
CC(C)COn1c(=S)[nH]c2ccccc2c1=O	21µM*	-5%	?	11%	9%
O=C1CCC/C=C\C[C@@H](CC(=O)N(CCO)Cc2ccccc2)C(=O)N[C@H](Cc2c[nH]c3ccccc23)CO1	/	/	0%	/	/
CN1CCN(C(=O)CSc2nc3ccc(NC(=O)c4ccccc4F)cc3s2)CC1	19µM*	/	2%	15%	17%
Cc1cc(C(=O)C(C)Cl)c(C)n1Cc1ccco1 (configuration not stated)	-1%	-11%	-3%	5%	-2%
Cc1cc2nc(-c3cccc(NC(=O)C(C)C)c3C)oc2cc1C	0.48µM*	/	/	/	/
Cc1ccc2c(nc3s/c(=C\c4ccc(-c5ccccc5C(=O)O)o4)c(=O)n32)c1C	5.4µM*	/	0%	-1%	2%
CCOc1cc(CNC2CCCC2)ccc1OCc1ccccc1Cl	0%	-42%	-4%	-7%	0%
Cc1ccccc1C(=O)Nc1ccc(Br)cn1	11µM*	/	9.2µM*	3.5µM*	?
Fc1cccc(Cl)c1-c1nnc2ccc3ccccc3n12	19µM*	-51%	5%	-8%	-8%
O=C(Nc1cccc(F)c1)c1ccc(S(=O)(=O)N2CCOCC2)cc1	3%	-22%	9%	1%	-3%
CCOC(=O)c1[nH]c(C)c(C(=O)O)c1C	0%	-9%	-4%	-4%	0%
O=C1c2ccccc2CCCC12N=NCC2c1cccc2ccccc12 (configuration not stated)	-1%	-29%	-6%	1%	-5%
COc1cc(/C=C2\SC(=S)N(CC(=O)O)C2=O)ccc1OC(=O)c1ccco1	7.6µM*	/	1%	0%	?
